From PubChem BioAssay
Compounds with a hit are over-represented: about 6.1% of the library has one in this group of screens.
D1 agonist: human D1 receptor agonism. P21728. HEK293 T-REx D1 cells, calcium flux, agonist mode. activation, % at 2 µM. 360,000 tested, 1% active. AID 504660; in the data active means activation above about 30%; further: 0% is about no effect
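Tetracycline-induced HEK293 TREx D1 cells, force-coupled to calcium signalling, were dye-loaded with a no-wash calcium kit. Compound was pin-added after a 10 s baseline. Fluorescence was read kinetically at 1 cycle/s for 180 s, with calcium rises flagged as agonism.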
ERG Ets-DNA blk: inhibitors of human ERG Ets domain-DNA interaction; P11308; fluorescence polarization, His-ERG Ets domain / labelled DNA; Potency, µM (highest dose often 76.9 µM), for the others: top-dose FP activity, negative = inhibition, most hits filed as inhibitors; 370,000 tested, 0.028% active; AID 624246; active means well fitted inhibition curve with a large enough effect in the polarisation, with a control signal flat; the % refers to the polarisation;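 further: polarization taken with two DNA probes labelled with fluorescein and Texas red; potency means the concentration at half of the fitted maximal effect; % of control where 0% means no effect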
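His-tagged ERG Ets domain (1 uM in the protein solution; 300mM KCl, 50mM Tris-HCl, 1mM EDTA, 1mM DTT, pH 7.5) received compound, then a probe mix of 5 nM fluorescein-DNA and 100nM Texas-615-DNA. Fluorescence polarization was read for both dyes.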
D1 PAM: enhances dopamine response at the human D1 receptor; P21728; HEK293 TREx D1 cells, calcium flux, dopamine EC20 potentiation; potentiation, % at 10 µM; 360,000 tested, 0.036% active; AID 504651; in the data active means potentiation above about 30%; further: 0% is about no effect
DRD3 antagonist: D3 dopamine receptor (human) antagonism. P35462. D3R cells, DiscoveRx beta-arrestin luminescence, antagonist mode; hits give low values. max response, negative = inhibition, %. 360,000 tested, 2.5% active. AID 652054; in the data active means max response below about -50%; further: on the % scale 0 is the no-effect control and ±100 the full control effect
Target sequence (P35462 whole entry, looked up): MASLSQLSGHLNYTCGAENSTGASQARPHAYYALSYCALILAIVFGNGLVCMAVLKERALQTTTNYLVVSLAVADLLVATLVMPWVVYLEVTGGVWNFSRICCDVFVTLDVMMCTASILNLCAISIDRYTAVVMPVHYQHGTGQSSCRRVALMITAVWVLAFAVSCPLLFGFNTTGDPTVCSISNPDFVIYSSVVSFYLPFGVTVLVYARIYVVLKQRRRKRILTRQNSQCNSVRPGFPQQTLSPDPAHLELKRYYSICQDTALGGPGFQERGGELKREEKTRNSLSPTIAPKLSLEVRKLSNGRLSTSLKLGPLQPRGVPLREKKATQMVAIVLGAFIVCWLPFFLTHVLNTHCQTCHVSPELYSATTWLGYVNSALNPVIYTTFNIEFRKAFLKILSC
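Cells expressing the human receptor were seeded at 1500 cells/well, incubated overnight at 37 degrees C in 5% CO2, then exposed to library compounds with dopamine controls for 90 minutes at 37 degrees C before luminescent detection.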
D1 antagonist: human D1 dopamine receptor antagonism; HEK293 TREx D1 cells, calcium flux, dopamine EC80; hits give low values; P21728; activity change, negative = inhibition, % at 10 µM; 360,000 tested, 3.2% active; in the data active means activity change below about -30%; further: on the % scale 0 is the no-effect control and ±100 the full control effect
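Using tetracycline-induced force-coupled D1 Hek293 cells and a calcium dye, signals were followed for 180 s after compound, then for 180 s after EC80 dopamine, to detect inhibitors.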
DRD3 agonist: agonists of human D3 dopamine receptor; P35462; D3R DiscoveRx beta-arrestin cells, luminescence, 90 min; max activation, %; 410,000 tested, 0.58% active; AID 652048; in the data active means max activation above about 30%; further: 0% is about no effect
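Agonist-mode cell screen: cells plated at 1500/well and incubated overnight at 37 °C, then exposed to library compounds for 90 min at 37 °C. Detection reagent was added for 30–60 min at room temperature, and luminescence was read.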
The depositor's hits bear a star.

COc1ccc(-n2ncc(N(C)n3cccc3)c(Cl)c2=O)cc1 was read as D1 agonist 1, ERG Ets-DNA blk -8%, D1 PAM -2, DRD3 antagonist -23, D1 antagonist -10 and DRD3 agonist 2.
Screening O=C(Nc1ccccc1)c1cc(S(=O)(=O)Nc2cccnc2)ccc1Cl returned D1 agonist 6, ERG Ets-DNA blk -27%, D1 PAM 8, DRD3 antagonist -2, D1 antagonist 1 and DRD3 agonist 2.
Screening CN1CCCN(C2C3CC4CC(C3)CC2C4)CC1 (stereo unspecified) returned D1 agonist 6, ERG Ets-DNA blk -5%, D1 PAM -1, DRD3 antagonist -92*, D1 antagonist 2 and DRD3 agonist -4.
`COc1ccc(S(=O)(=O)N(CCc2ccccc2)CC(=O)N2CCOCC2)cc1` gave D1 agonist 1, ERG Ets-DNA blk 11%, D1 PAM -4, DRD3 antagonist 6, D1 antagonist -74* and DRD3 agonist -2.
For OC(CNCCc1ccc(Cl)cc1)COc1cc(Cl)ccc1Cl (stereo unspecified) the results were D1 agonist 35*, ERG Ets-DNA blk 5%, D1 PAM 5, DRD3 antagonist -26, D1 antagonist -5 and DRD3 agonist -6.
Screening CC(C)CNS(=O)(=O)c1ccc(CCC(=O)Nc2cc(Cl)ccc2Oc2ccccc2)cc1 returned D1 agonist 7, ERG Ets-DNA blk 1%, D1 PAM 0, DRD3 antagonist 10, D1 antagonist -1 and DRD3 agonist 1.
CCc1ccc(N(CC(=O)NC2CC2)S(=O)(=O)c2ccc(C)cc2)cc1 was read as D1 agonist 1, ERG Ets-DNA blk 4%, D1 PAM -6, DRD3 antagonist -10, D1 antagonist -43* and DRD3 agonist -7.
Screening CCCn1c(SCC(=O)c2ccc3c(c2)OCCO3)nnc1-c1ccco1 returned D1 agonist 4, ERG Ets-DNA blk 9%, D1 PAM 3, DRD3 antagonist 3, D1 antagonist -36* and DRD3 agonist -4.
O=C(NC1CCS(=O)(=O)C1)c1cccc(S(=O)(=O)N2CCOCC2)c1 (stereo unspecified) was read as D1 agonist 3, D1 PAM 6, DRD3 antagonist -9, D1 antagonist -7 and DRD3 agonist 0.
For Cc1ccc(S(=O)(=O)N2CCC(C(=O)NCc3ccccc3CN3CCCC3)CC2)cc1C the results were D1 agonist 7, ERG Ets-DNA blk -1%, D1 PAM -13, DRD3 antagonist -21, D1 antagonist -35* and DRD3 agonist -12.
`CCOC(=O)CN1CC23C=CC(O2)C(C(=O)NCc2cccs2)C3C1=O` (stereo unspecified) gave D1 agonist 2, ERG Ets-DNA blk -7%, D1 PAM -1, DRD3 antagonist 1, D1 antagonist -8 and DRD3 agonist 3.
`CCOc1ccc2c(c1)-c1c(ssc1=S)C(C)(C)N2` gave D1 agonist 2, D1 PAM 1, DRD3 antagonist -74*, D1 antagonist 18 and DRD3 agonist -10.
For COC(=O)c1sc(S(=O)(=O)N2CCC(C(N)=O)CC2)c(C(=O)OC)c1C the results were D1 agonist 1, ERG Ets-DNA blk -4%, D1 PAM -1, DRD3 antagonist -13, D1 antagonist -20 and DRD3 agonist -2.
`NC(=S)NNC(=O)C12CC3CC(CC(C3)C1)C2` gave D1 agonist 185*, ERG Ets-DNA blk -5%, D1 PAM 8, DRD3 antagonist 2, D1 antagonist -24 and DRD3 agonist 2.
CCOc1ccccc1CNC(=O)C1CCCN(c2ncnc3c2nc2n3CCCCC2)C1 (stereo unspecified) was read as D1 agonist 2, ERG Ets-DNA blk 13%, D1 PAM -7, DRD3 antagonist -3, D1 antagonist -13 and DRD3 agonist -7.
Screening Cn1cc(Cl)c(/C(N)=N/OC(=O)c2ccccc2C(F)(F)F)n1 returned D1 agonist 0, ERG Ets-DNA blk -4%, D1 PAM -1, DRD3 antagonist -11, D1 antagonist -7 and DRD3 agonist -4.
For Cc1ccc(S(=O)(=O)CC(=O)c2ccccc2)cc1 the results were D1 agonist 3, ERG Ets-DNA blk -2%, D1 PAM -2, DRD3 antagonist 5, D1 antagonist -2 and DRD3 agonist 7.
COc1ccc(N2CCN(c3ccc(N4C(=O)COCC4=O)cc3[N+](=O)[O-])CC2)cc1 was read as D1 agonist 9, ERG Ets-DNA blk -7%, D1 PAM -10, DRD3 antagonist -10, D1 antagonist -31* and DRD3 agonist -6.
Screening Cc1c(C(=O)NCc2c(F)cc(F)cc2F)oc2ccc(S(=O)(=O)N3CCOCC3)cc12 returned D1 agonist 3, ERG Ets-DNA blk 3%, D1 PAM -4, DRD3 antagonist 16, D1 antagonist -45* and DRD3 agonist 2.
For O=C(/C=C/c1ccc(Cl)cc1Cl)NC(=S)Nc1ccccn1 the results were D1 agonist 3, ERG Ets-DNA blk 2%, D1 PAM -6, DRD3 antagonist 11, D1 antagonist -44* and DRD3 agonist -1.
`O=C(NCCCN1CCN(c2ccccc2)CC1)c1ccc2nc(CCc3ccccc3)oc2c1` gave D1 agonist 32*, ERG Ets-DNA blk 0%, D1 PAM -4, D1 antagonist -60* and DRD3 agonist 12.
`CN(C)c1cccc(C(=O)Nc2ccc(S(=O)(=O)Nc3nccs3)cc2)c1` gave ERG Ets-DNA blk -14%, DRD3 antagonist inconclusive and DRD3 agonist 22.
For CCc1ccc(NS(=O)(=O)c2ccc3c(c2)oc(=O)n3C)cc1 the results were D1 agonist 21, ERG Ets-DNA blk -3%, D1 PAM -13, DRD3 antagonist 12, D1 antagonist -34* and DRD3 agonist 1.
`CN(C)c1ccc(/C=C(/NC(=O)c2ccccc2)C(=O)NCCCn2ccnc2)cc1` gave D1 agonist 34*, ERG Ets-DNA blk 23%, D1 PAM -1, DRD3 antagonist -7, D1 antagonist -15 and DRD3 agonist 5.
CCOc1cccc(-c2cc(C(=O)Nc3ccon3)c3ccccc3n2)c1 was read as D1 agonist -2, ERG Ets-DNA blk -3%, D1 PAM -2, DRD3 antagonist 28, D1 antagonist -5 and DRD3 agonist 25.
Screening CCCCc1c(C)nc2ccc(OC)cc2c1SCCC(=O)O returned D1 agonist 9, ERG Ets-DNA blk 0%, D1 PAM -4, DRD3 antagonist -13, D1 antagonist -2 and DRD3 agonist 5.
